Test [1] is described as follows: Caspase-3/7 induction in HepG2 cells by small molecules, qHTS assay (AID 1346978). Note: nearly all actives have a fitted effect of over 15% in size. The procedure, abridged: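 Wild-type HepG2 cells, 2,000/well, settled 5 hr at 37 C and 5% CO2, then compound-treated for 17 hr; caspase-3/7 activity read by luminescent Caspase-Glo 3/7 after 30 min at room temperature.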
(Quantitative high-throughput screening tests each substance at several concentrations.)

Test [2] in a line: Caspase-3/7 induction in CHO-K1 cells by small molecules, qHTS cell viability counter screen (AID 1346979). Note: nearly all actives have a fitted effect of over 35% in size. Note: potency is the fitted concentration of half-maximal effect. A digest of the protocol: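 Seeding: 1,500 CHO-K1 cells/well. Rest: 5hr, 37C. Treatment: compounds in DMSO, 16hr. Read: CellTiter-Fluor, 1hr, fluorescence.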
The nature of test [3]: Caspase-3/7 induction in CHO-K1 cells by small molecules, qHTS assay (AID 1346980). Note: nearly all actives have a fitted effect of over 15% in size. Note: potency is the fitted concentration of half-maximal effect. A digest of the protocol:
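Wild-type CHO-K1 cells exposed to compounds for 17hr at 37 C, 5% CO2. Caspase-3/7 activity then measured by Caspase-Glo 3/7 luminescence after 30min at room temperature.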

Test [4] in a line: Caspase-3/7 induction in HepG2 cells by small molecules, qHTS cell viability counter screen (AID 1346981). Note: nearly all actives have a fitted effect of over 30% in size. Note: potency is the fitted concentration of half-maximal effect. The procedure, abridged: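 Wild-type HepG2 cells, 2,000/well, settled 5 hr at 37 C, 5% CO2 before compound addition. Viability read by CellTiter-Fluor fluorescence, reagent added after 16 hr compound exposure, then 1 hr at 37C, in the same wells as the caspase read.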
The target of test [5] is Nuclear receptor subfamily 1 group I member 2 (Homo sapiens) (UniProt O75469). Put plainly: Human pregnane X receptor (PXR) small molecule agonists, qHTS assay (AID 1346982). Note: nearly all actives have a fitted effect of over 35% in size. Note: potency is the fitted concentration of half-maximal effect. The procedure, abridged:
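PXR-Luc HepG2 reporter cells (CYP3A4-driven luciferase) in 5% charcoal-stripped FBS medium, plated 5 h before compound addition, then treated 24 h at 37C. Luciferase read by ONE-Glo luminescence after 30 min at room temperature.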

The target in test [6] is Nuclear receptor subfamily 1 group I member 2 (Rattus norvegicus) (UniProt Q9R1A7). Put plainly: Rat pregnane X receptor (rPXR) activation by small molecules, qHTS assay (AID 1346983). Note: nearly all actives have a fitted effect of over 20% in size. To be noted: rPXR luciferase reporter cells, One-Glo luminescence, 24 h; stronger effect = higher value. A digest of the protocol:
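Cell-based rPXR activation assay: rPXR cells, 2,000 per well, rested 5hr at 37 C, then exposed to compounds in DMSO for 24 hr at 37 C. Luciferase activity read by One-Glo luminescence after 30 min at room temperature.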

In test [7] the target is Nuclear receptor subfamily 1 group I member 2 (Homo sapiens) (UniProt O75469). The experiment in a line: CYP3A4 induction through human pregnane X receptor (PXR) by small molecules, qHTS assay (AID 1346984). Note: nearly all actives have a fitted effect of over 40% in size. A digest of the protocol:
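DPX-2 HepG2 cells carrying a PXR response element and CYP3A4-promoter luciferase construct, treated with compounds 24 hr at 37C. Then P450-Glo CYP3A4 Luciferin-IPA substrate (3uM final) for 3 hr at 37C, One-Glo added, luminescence read.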

Test [8] has the same target. The experiment in a line: Human pregnane X receptor (PXR) activation by small molecules, qHTS assay (AID 1346985). Note: nearly all actives have a fitted effect of over 40% in size. The procedure, abridged: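 DPX-2 cells (HepG2 co-transfected with a PXR response element and a CYP3A4-promoter luciferase construct) were seeded at 2,000 per well, rested 5 hr at 37C, then exposed to DMSO-dissolved compounds for 24 hr. Activation was read as luciferase luminescence.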

Test [9] addresses Acetylcholinesterase (Homo sapiens) (UniProt P22303). The experiment in a line: Acetylcholinesterase (AChE) small molecule antagonists: enzyme-based qHTS assay (AID 1347397; calls by dose curve; note: nearly all actives have a fitted effect of over 55% in size; note: potency is the fitted concentration of half-maximal effect). The settings on record: Potency: AChE enzyme activity inhibition. The procedure, abridged:
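Recombinant human AChE (50 mU/mL) preincubated with compound 30 min at room temperature; acetylthiocholine plus DTNB then added, and thiocholine formation read colorimetrically after 10 min at room temperature. DMSO served as vehicle control.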

For test [10] the target is unchanged. Put plainly: Acetylcholinesterase (AChE) small molecule antagonists: fluorescence cell-based qHTS assay (AID 1347398; calls by dose curve; note: nearly all actives have a fitted effect of over 50% in size; note: potency is the fitted concentration of half-maximal effect). The settings on record: Potency: AChE activity. A digest of the protocol:
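SH-SY5Y cells (2000/well), attached overnight, incubated with compound 30 min at 37 C. Acetylthiocholine plus Thiolite Green then added for 40 min at room temperature. Thiocholine fluorescence (Ex/Em 490/520 nm) reports cellular AChE activity.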

Test [11] has as its target Cytochrome P450 2D6 (Homo sapiens) (UniProt P10635). Put plainly: Cytochrome P450 Family 2 Subfamily D Member 6 (CYP2D6) small molecule antagonists: luciferase reporter qHTS assay (AID 1671196). Note: nearly all actives have a fitted effect of over 50% in size. Note: potency is the fitted concentration of half-maximal effect. The procedure, abridged: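 Cell-free P450-Glo system: CYP2D6 with proluciferin substrate was pre-incubated with compound for 10 min, then reacted with NADPH regeneration for 1 h at room temperature. Luciferin product was detected after 20 min, and data were reported as relative luminescence units.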
(A reporter such as luciferase makes a cellular process visible.)

Test [12] concerns the target Cytochrome P450 2C19 (Homo sapiens) (UniProt P33261). The experiment in a line: Cytochrome P450 Family 2 Subfamily C Member 19 (CYP2C19) small molecule antagonists: luciferase reporter qHTS assay (AID 1671197). Note: nearly all actives have a fitted effect of over 65% in size. Note: potency is the fitted concentration of half-maximal effect. A digest of the protocol: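 CYP2C19 P450-Glo, 1536-well qHTS. Cpd + enzyme/proluciferin substrate 10 min RT; + NADPH regen, 37C 1 h; stop with luciferin detection reagent, 20 min RT, luminescence (RLU). Pos ctrl ketoconazole.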

The target in test [13] is Cytochrome P450 2C9 (Homo sapiens) (UniProt P11712). The experiment in a line: Cytochrome P450 Family 2 Subfamily C Member 9 (CYP2C9) small molecule antagonists: luciferase reporter qHTS assay (AID 1671198). Note: nearly all actives have a fitted effect of over 50% in size. Note: potency is the fitted concentration of half-maximal effect. The procedure, abridged: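 P450-Glo proluciferin substrate with CYP2C9 enzyme; 10 min RT preincubation, then NADPH regeneration 1 h at 37C; luciferin detection reagent 20 min RT, luminescence in relative luminescence units.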

Test [14] concerns the target Cytochrome P450 1A2 (Homo sapiens) (UniProt P05177). Put plainly: Cytochrome P450 Family 1 Subfamily A Member 2 (CYP1A2) small molecule antagonists: luciferase reporter qHTS assay (AID 1671199). Note: nearly all actives have a fitted effect of over 50% in size. Note: potency is the fitted concentration of half-maximal effect. The procedure, abridged:
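P450-Glo CYP1A2 enzyme–proluciferin substrate mix with compound 10 min at room temperature, then NADPH regeneration 1 h at room temperature. Luciferin detection reagent added, luminescence read after 20 min; furafylline positive control.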

Test [15] has as its target Voltage-gated inwardly rectifying potassium channel KCNH2 (Homo sapiens) (UniProt Q12809). Put plainly: Human Ether-a-go-go-Related Gene (hERG) channel small molecule antagonists: fluorescence cell-based qHTS assay (AID 1671200). Note: nearly all actives have a fitted effect of over 50% in size. Note: potency is the fitted concentration of half-maximal effect. A digest of the protocol:
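First, 1000 cells per well are seeded and cultured overnight at 37 C. Next, FluxOR II dye is loaded for 1 h at room temperature, protected from light. After 10 more minutes, stimulus is added and fluorescence is read.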

Test [16] deals with Cytochrome P450 3A4 (Homo sapiens) (UniProt P08684). Put plainly: Cytochrome P450 Family 3 Subfamily A Member 4 (CYP3A4) small molecule antagonists: luciferase reporter qHTS assay (AID 1671201). Note: nearly all actives have a fitted effect of over 50% in size. Note: potency is the fitted concentration of half-maximal effect. The procedure, abridged: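 Enzyme and proluciferin substrate are mixed with test chemicals for 10 min, then NADPH regeneration system drives turnover for 1 h at room temperature. A detection reagent halts the reaction; luminescence after 20 min gives relative activity.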

SMILES strings stand for the structures. Where “and” joins values, the source holds several entries; their conditions need not be identical. Equal values may be shown once. Results filed as inconclusive are left out. Some compounds were tested as several samples or in several runs, with calls that do not always agree. Calls of active or inactive are those of the source. Unless noted, calls come from the whole dose curve; as a rule, active = well fitted curve in the direction sought with a large enough effect in the repeat runs; inconclusive = weak or mixed curves; inactive = no such curve, though single readings can be large; an effect the other way counts as inactive or inconclusive.
% is set by controls: 0 for no effect and ±100 for the full control effect.

Sequence of Cytochrome P450 2C19 (Homo sapiens) (P33261 whole entry, looked up): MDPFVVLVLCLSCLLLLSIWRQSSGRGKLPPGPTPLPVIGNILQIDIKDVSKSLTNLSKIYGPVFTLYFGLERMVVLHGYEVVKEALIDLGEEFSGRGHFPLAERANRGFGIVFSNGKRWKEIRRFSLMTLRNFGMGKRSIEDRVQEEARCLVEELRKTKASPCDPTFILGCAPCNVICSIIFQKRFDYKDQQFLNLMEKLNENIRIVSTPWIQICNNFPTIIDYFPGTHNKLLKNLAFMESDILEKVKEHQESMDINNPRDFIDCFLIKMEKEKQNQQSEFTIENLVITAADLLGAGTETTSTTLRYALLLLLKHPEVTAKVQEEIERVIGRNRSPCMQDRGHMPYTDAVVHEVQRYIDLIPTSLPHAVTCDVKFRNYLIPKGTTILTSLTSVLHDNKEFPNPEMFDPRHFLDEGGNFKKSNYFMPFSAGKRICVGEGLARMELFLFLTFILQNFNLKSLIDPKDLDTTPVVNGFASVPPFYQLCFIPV
Sequence of Nuclear receptor subfamily 1 group I member 2 (Homo sapiens) (O75469 whole entry, looked up): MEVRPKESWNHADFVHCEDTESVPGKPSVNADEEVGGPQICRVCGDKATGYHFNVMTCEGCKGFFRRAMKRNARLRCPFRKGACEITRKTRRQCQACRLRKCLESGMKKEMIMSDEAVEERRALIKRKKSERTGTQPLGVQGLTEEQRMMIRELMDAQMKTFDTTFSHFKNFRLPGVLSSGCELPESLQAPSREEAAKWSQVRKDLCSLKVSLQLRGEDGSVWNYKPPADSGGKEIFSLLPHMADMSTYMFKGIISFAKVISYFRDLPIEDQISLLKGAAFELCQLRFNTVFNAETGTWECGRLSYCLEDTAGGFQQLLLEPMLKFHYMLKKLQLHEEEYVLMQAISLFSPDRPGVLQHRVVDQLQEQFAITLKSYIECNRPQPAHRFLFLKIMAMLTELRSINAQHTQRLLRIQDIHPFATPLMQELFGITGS
Sequence of Cytochrome P450 3A4 (Homo sapiens) (P08684 whole entry, looked up): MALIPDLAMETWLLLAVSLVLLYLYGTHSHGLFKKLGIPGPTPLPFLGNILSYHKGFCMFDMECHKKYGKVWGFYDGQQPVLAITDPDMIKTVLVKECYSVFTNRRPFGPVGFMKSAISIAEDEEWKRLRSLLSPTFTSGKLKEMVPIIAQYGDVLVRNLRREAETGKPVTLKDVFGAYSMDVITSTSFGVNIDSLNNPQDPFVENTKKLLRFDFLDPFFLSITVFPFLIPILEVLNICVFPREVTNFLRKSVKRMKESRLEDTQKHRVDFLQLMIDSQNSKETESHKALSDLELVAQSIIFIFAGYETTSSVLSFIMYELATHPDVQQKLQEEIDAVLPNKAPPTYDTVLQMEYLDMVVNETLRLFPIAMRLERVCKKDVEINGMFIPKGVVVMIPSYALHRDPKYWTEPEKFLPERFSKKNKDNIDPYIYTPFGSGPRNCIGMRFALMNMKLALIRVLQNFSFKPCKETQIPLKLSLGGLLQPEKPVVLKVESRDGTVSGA
Sequence of Acetylcholinesterase (Homo sapiens) (P22303 whole entry, looked up): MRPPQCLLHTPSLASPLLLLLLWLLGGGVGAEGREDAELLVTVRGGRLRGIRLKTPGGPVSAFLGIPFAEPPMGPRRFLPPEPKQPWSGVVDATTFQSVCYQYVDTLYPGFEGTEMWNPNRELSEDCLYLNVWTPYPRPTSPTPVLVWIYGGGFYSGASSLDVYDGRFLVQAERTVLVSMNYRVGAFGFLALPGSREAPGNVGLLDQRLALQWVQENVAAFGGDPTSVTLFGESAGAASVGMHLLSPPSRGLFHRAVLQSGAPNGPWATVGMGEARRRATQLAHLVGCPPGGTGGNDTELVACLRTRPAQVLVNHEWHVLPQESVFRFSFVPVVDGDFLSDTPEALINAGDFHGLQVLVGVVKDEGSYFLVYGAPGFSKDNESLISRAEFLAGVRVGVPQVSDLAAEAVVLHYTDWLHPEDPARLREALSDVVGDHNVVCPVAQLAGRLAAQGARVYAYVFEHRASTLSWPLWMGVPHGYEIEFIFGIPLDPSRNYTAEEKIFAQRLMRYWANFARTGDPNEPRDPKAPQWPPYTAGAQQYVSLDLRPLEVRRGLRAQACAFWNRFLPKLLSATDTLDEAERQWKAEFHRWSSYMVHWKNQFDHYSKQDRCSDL
Sequence of Cytochrome P450 2C9 (Homo sapiens) (P11712 whole entry, looked up): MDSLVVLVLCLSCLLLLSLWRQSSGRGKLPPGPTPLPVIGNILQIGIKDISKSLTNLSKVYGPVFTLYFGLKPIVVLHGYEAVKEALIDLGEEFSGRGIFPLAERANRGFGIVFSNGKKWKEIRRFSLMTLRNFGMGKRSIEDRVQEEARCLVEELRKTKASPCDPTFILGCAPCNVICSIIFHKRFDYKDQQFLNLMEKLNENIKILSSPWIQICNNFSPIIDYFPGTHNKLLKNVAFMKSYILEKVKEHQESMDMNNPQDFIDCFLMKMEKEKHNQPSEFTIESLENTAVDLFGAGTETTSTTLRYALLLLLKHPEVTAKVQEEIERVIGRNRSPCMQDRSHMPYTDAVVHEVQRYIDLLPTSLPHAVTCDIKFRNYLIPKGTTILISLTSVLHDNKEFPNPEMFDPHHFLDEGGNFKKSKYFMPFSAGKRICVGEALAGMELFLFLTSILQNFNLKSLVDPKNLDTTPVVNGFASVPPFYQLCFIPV
Sequence of Cytochrome P450 1A2 (Homo sapiens) (P05177 whole entry, looked up): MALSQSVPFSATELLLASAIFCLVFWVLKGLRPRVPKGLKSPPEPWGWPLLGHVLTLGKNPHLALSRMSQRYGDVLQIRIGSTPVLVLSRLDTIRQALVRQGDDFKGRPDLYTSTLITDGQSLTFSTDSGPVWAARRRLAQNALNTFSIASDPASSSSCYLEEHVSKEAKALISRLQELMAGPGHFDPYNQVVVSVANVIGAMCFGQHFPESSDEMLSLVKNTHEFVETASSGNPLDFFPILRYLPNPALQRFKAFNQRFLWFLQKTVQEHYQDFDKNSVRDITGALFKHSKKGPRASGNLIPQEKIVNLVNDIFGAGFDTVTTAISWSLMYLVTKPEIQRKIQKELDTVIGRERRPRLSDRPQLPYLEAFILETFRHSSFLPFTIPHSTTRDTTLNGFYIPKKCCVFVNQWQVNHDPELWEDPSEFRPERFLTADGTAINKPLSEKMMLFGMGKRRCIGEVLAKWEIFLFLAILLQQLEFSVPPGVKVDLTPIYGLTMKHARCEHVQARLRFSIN
Sequence of Voltage-gated inwardly rectifying potassium channel KCNH2 (Homo sapiens) (Q12809 whole entry, looked up): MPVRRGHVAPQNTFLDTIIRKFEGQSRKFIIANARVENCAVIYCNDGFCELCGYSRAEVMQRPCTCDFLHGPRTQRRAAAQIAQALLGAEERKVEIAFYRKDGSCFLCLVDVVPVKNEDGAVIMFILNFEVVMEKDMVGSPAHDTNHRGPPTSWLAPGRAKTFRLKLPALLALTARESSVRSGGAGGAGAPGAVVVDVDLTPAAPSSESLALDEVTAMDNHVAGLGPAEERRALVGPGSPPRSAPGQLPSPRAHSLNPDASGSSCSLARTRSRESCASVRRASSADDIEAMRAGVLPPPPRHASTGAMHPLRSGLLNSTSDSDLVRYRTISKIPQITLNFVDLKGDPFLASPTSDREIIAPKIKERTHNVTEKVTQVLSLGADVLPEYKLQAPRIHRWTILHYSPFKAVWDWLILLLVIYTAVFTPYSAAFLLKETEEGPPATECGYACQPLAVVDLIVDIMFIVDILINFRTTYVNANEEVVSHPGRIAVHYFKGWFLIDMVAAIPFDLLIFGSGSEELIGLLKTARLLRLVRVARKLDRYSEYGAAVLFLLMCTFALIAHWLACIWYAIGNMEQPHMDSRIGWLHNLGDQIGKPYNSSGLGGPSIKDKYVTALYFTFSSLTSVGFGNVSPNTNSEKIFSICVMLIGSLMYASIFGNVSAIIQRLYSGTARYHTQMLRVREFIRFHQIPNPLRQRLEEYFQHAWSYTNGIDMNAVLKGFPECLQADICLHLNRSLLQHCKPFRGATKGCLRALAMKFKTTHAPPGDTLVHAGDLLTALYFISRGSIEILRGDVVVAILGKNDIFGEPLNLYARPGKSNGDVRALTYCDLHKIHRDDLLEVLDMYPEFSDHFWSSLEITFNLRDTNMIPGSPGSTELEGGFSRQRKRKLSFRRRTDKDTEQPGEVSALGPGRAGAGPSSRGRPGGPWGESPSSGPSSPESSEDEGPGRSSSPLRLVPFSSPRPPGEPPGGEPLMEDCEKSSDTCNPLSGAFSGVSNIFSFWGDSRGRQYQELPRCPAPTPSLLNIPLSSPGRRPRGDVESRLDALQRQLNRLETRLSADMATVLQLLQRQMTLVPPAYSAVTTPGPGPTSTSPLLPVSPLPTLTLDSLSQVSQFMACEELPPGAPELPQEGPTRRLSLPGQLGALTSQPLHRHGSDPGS
Sequence of Cytochrome P450 2D6 (Homo sapiens) (P10635 whole entry, looked up): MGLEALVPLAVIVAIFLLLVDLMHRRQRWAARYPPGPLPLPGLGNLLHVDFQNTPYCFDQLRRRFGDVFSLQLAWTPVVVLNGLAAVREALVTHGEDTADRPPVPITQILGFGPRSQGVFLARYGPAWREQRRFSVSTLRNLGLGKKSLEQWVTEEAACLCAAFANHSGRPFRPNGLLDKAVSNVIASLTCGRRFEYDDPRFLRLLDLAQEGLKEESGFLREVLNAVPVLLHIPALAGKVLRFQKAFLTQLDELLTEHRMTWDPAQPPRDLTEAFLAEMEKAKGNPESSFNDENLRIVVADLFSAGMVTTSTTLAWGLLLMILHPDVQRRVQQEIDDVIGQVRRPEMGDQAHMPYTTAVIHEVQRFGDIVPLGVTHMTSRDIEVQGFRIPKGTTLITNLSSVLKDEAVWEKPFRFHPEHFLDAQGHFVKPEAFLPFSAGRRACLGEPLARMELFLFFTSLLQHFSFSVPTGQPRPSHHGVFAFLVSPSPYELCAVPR

On to `OCCOc1ccccc1`, for which the Potency result in [1], in test [2], in [3], in test [4], in [5] and in test [8] was “inactive” in each case. The Potency entry in test [9], in test [10], in [11], in test [12], in [13] and in [14] was “inactive” throughout. In addition, the Potency entry in test [15] and in test [16] was “inactive” in each case. The max activation in [6] is -2.05% (inactive). In test [7], the result was inactive.
`Oc1ccccc1-c1ccccc1`: the Potency entry in test [1], in test [2], in test [3], in test [8], in [9] and in [10] was “inactive” in each case. Moreover, the Potency result in test [15] and in [16] was “inactive” throughout. For the same compound, the Potency entry in test [5] was “inactive and 31.4 µM (active)”; in [11], 39.9 µM (active); in [12] it was 39.9 µM (active) and 31.7 µM (active) and 23 µM (active); in test [13], 71 µM (active) and 35.6 µM (active) and 25.8 µM (active); in [14], 23 µM (active) [middle of 4 runs]. The max activation in test [6] is -1.27% (inactive). In addition, the compound was classed as inactive in [7].
As for `CC[n+]1ccccc1`, the Potency result in [1], in [3], in test [9], in test [10], in test [11] and in test [14] was “inactive” each time. In addition, the Potency result in test [15] and in test [16] was “inactive” in each case. Also, the Potency entry in test [2] is “inactive and 763 nM (active)”; in test [4], “inactive and 19.2 µM (active)”; in test [5], “inactive and 1.21 µM (active)”; in test [12], “inactive and 3.96 µM (active)”; in test [13], “inactive and 9.94 µM (active)”.
`CCCCCCCCCCCCCC[P+](CCCCCC)(CCCCCC)CCCCCC`: the Potency result in test [1] was “inactive”. Further, the Potency in test [2] is 4.35 µM (active) and 6.16 µM (active) and 2.73 µM (active); in [3], “inactive and 13.8 µM (active)”; in test [4], 13.7 µM (active) and 19.5 µM (active) and inactive; in test [5] it was 2.74 µM (active) and 3.89 µM (active) and 3.43 µM (active); in [9] it was 20.1 µM (active) and 25.4 µM (active) and inactive; in test [10], 35.7 µM (active) and 71.6 µM (active) and inactive. Further, the Potency in test [11] was 201 nM (active) and 101 nM (active) and 224 nM (active); in [12] it was 25.3 µM (active) and 35.9 µM (active) and 79.6 µM (active); in test [13] it was 25.3 µM (active) and 35.9 µM (active) and 5.63 µM (active); in test [14], 35.7 µM (active) and 63.8 µM (active); in test [15], 552 nM (active) and 349 nM (active) and 691 nM (active); in [16], 7.13 µM (active) and 7.16 µM (active) and 3.99 µM (active).
Regarding `C=CCOC(Cn1ccnc1)c1ccc(Cl)cc1Cl` (stereo unspecified), the Potency entry in test [1], in test [3], in [9] and in test [10] was “inactive” each time. The Potency in test [2] is 48.7 µM (active) and 38.6 µM (active); in [5], 48.7 µM (active) and 15.4 µM (active) and 11.9 µM (active); in test [15], 24.6 µM (active) and 21.9 µM (active) and 23.9 µM (active). Moreover, the outcome in [7] was inactive.
`CCCCn1cc[n+](C)c1C`: the Potency entry in test [1], in [2], in test [3], in [4], in [5] and in [11] was “inactive” in each case. In addition, the Potency entry in test [12], in test [13], in test [15] and in test [16] was “inactive” in each case. Further, in test [14], the Potency entry was “inactive and 35.9 µM (active)”.

(Values after PubChem BioAssay (Tox21).)
